Data on 130 sequences can be found in a collection of fitness landscapes (doi:10.1038/s41467-024-54723-y).

Whole data set: some 18,000 sequences, median “TetR repression strength (sort-seq, GFP reporter)” near 0.23, cut for the highest 2% near 0.68. Only a selection was taken, and the highest values are over-represented in it overall.

Sequence of TetR (class B, Tn10) (P04483 whole entry): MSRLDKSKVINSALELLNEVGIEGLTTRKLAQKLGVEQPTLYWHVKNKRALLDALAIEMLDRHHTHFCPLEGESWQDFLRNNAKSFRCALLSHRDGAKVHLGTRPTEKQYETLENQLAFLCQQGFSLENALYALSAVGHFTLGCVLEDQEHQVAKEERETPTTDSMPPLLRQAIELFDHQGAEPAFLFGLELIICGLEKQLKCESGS

The assay concerns the target TetR (class B, Tn10) (UniProt P04483). As to the kind of experiment: TetR repression strength (sort-seq, GFP reporter) (relative to tetO2 = 1); higher = stronger repression. To be noted: E. coli. The procedure, abridged: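 In LB with 50 µg/mL chloramphenicol, E. coli SIG10-MAX holding a low-copy library with eight randomized operator positions between a constitutive promoter and sfGFP, plus constitutive TetR, grew for 5 h at 37 °C. FACS then sorted 10^6 cells into 13 fluorescence bins for Illumina sequencing of each bin. Repression strength equals the top bin index plus one less the read-weighted mean bin, normalized to the unaltered operator. Values from three independent transformations were averaged when reads were ≥30 in every replicate and the CV was ≤0.5.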
As for TCCCTATCAGTTATTGAGA, the TetR repression strength was 0.504. In the case of TCCCTAGGAGTGCTGGAGA it was 0.382; in that of TCCCCCACAGTTATAGAGA, 0.524. In the case of TCCCGTCGAGTCAGGGAGA it was 0.367; in that of TCCCAGACAGTCATCGAGA, 0.368. The sequence TCCCGGGCAGTCCGCGAGA returned a TetR repression strength of 0.163.

Consider TCCCAGCGAGTGACGGAGA, for which the TetR repression strength was 0.207. The result for TCCCGAATAGTGAGGGAGA reads 0.127; that for TCCCTCACAGTGGGGGAGA, 0.189; that for TCCCGTACAGTTGATGAGA, 0.2. TCCCATTGAGTTCCGGAGA returned a TetR repression strength of 0.115. In turn, TCCCTCGGAGTGTGCGAGA came in with a TetR repression strength of 0.09.

TCCCGTCGAGTGAAGGAGA returned a TetR repression strength of 0.311. The result for TCCCGGGGAGTGTCCGAGA reads 0.125; that for TCCCTTCGAGTTCTGGAGA, 0.328; that for TCCCTTGTAGTGAATGAGA, 0.277. For TCCCCTCTAGTACGTGAGA, the TetR repression strength was found to be 0.207. Consider TCCCACGGAGTCACCGAGA, for which the TetR repression strength stood at 0.205. Sequence TCCCCTTAAGTTAATGAGA gave a TetR repression strength of 0.515.

Consider TCCCAGTTAGTTGAGGAGA, for which the TetR repression strength turned out to be 0.231. In the case of TCCCTCGGAGTCTGAGAGA, the TetR repression strength is 1.02.

Take TCCCCGAAAGTGACCGAGA: the TetR repression strength turned out to be 1.21. The sequence TCCCTCTGAGTTTGCGAGA had a TetR repression strength of 0.335. As for TCCCTCTCAGTTGTTGAGA, the TetR repression strength stood at 0.357. As to TCCCTCAGAGTTGGTGAGA, the TetR repression strength worked out at 1.2. The result for TCCCCGCGAGTTGTAGAGA reads 0.0957. TCCCACTTAGTGCGAGAGA yielded a TetR repression strength of 0.0746. In the case of TCCCATCTAGTGGGGGAGA it was 0.318; in that of TCCCGATGAGTCAGTGAGA, 0.38; in that of TCCCGTGCAGTCATTGAGA, 0.276. The result for TCCCAATGAGTTCAGGAGA reads 0.243; that for TCCCTATGAGTGCTAGAGA, 0.452. The result for TCCCTATCAGTTACCGAGA reads 0.663.

In the case of TCCCTGCAAGTTTCGGAGA, the TetR repression strength came out at 0.0543. The result for TCCCGATAAGTGGCTGAGA reads 0.523; that for TCCCGTCGAGTTCCGGAGA, 0.977; that for TCCCAGCAAGTTATGGAGA, 0.701.

TCCCGGGAAGTTGATGAGA displayed a TetR repression strength of 0.0797. On to TCCCAAATAGTGGGGGAGA, for which the TetR repression strength came to 1.1.

In turn, TCCCAGCGAGTATGAGAGA had a TetR repression strength of 0.0754.

Take TCCCAGTAAGTATCGGAGA: the TetR repression strength was determined as 0.221. The result for TCCCCGGGAGTTATGGAGA reads 0.274; that for TCCCGCTGAGTCCGGGAGA, 0.401; that for TCCCATTAAGTGAGAGAGA, 0.478. In the case of TCCCTTCTAGTTCTGGAGA it was 0.402; in that of TCCCTAACAGTAATAGAGA, 0.569. For TCCCTGTAAGTTATAGAGA, the TetR repression strength stood at 0.375. In the case of TCCCGCTCAGTGTTAGAGA it was 0.433; in that of TCCCCAGCAGTGAGGGAGA, 0.0743; in that of TCCCTCTAAGTTGATGAGA, 0.795. The result for TCCCGCATAGTACCTGAGA reads 0.562; that for TCCCTTAAAGTGATCGAGA, 0.207; that for TCCCACAAAGTGGCGGAGA, 0.306.

Turning to TCCCGTAGAGTCTCAGAGA, the TetR repression strength was 0.257. The result for TCCCGGTTAGTGTAGGAGA reads 0.172. The result for TCCCTTGCAGTATGAGAGA reads 0.157; that for TCCCAGAGAGTAGCAGAGA, 0.294; that for TCCCGAGCAGTGAAAGAGA, 0.755.

TCCCATGCAGTTTGGGAGA: the TetR repression strength worked out at 1.07. Turning to TCCCAGGCAGTCGGCGAGA, the TetR repression strength stood at 0.25.

The sequence TCCCGTTCAGTGACAGAGA yielded a TetR repression strength of 0.504. The result for TCCCTTGCAGTGACCGAGA reads 0.315. Regarding TCCCTGTGAGTGAGAGAGA, the TetR repression strength was 0.407. The sequence TCCCTAGTAGTTGGTGAGA displayed a TetR repression strength of 0.177. Sequence TCCCTAAAAGTGTAGGAGA yielded a TetR repression strength of 0.131. In the case of TCCCACCAAGTGGGTGAGA it was 0.139; in that of TCCCAAAAAGTGGTGGAGA, 0.203; in that of TCCCTATTAGTGATAGAGA, 0.878. TCCCGCGAAGTTGCTGAGA: the TetR repression strength was determined as 1.1. In the case of TCCCCACTAGTCCGTGAGA it was 0.279; in that of TCCCCTGTAGTCGTAGAGA, 0.344; in that of TCCCGAGGAGTAAGTGAGA, 0.204. In the case of TCCCGCCCAGTAGGGGAGA it was 0.163. The result for TCCCAGTCAGTGGCGGAGA reads 0.205; that for TCCCTATCAGTTTTCGAGA, 0.523; that for TCCCGGCGAGTAGAGGAGA, 0.248. TCCCGCGGAGTTTATGAGA gave a TetR repression strength of 0.184. In turn, TCCCTATAAGTGATAGAGA showed a TetR repression strength of 0.994. In the case of TCCCTTCAAGTTTGAGAGA it was 0.185; in that of TCCCTTCCAGTTCTGGAGA, 1.04; in that of TCCCTGATAGTCTTGGAGA, 0.231. In the case of TCCCAATAAGTGTAAGAGA it was 0.21. In the case of TCCCTTGCAGTACATGAGA it was 0.298; in that of TCCCTATGAGTTCCCGAGA, 0.289; in that of TCCCATGGAGTTTTAGAGA, 0.281. The sequence TCCCGGTGAGTGCGAGAGA displayed a TetR repression strength of 0.189. With TCCCCCACAGTAAGAGAGA, the TetR repression strength is 0.158. TCCCTATTAGTTTGCGAGA displayed a TetR repression strength of 0.417. In the case of TCCCGGGGAGTAGCTGAGA it was 0.709.

The sequence TCCCAGGGAGTAGGGGAGA registered a TetR repression strength of 0.204. For the sequence TCCCTGTTAGTGCCAGAGA, the TetR repression strength was 0.193. TCCCACCAAGTAGGAGAGA came in with a TetR repression strength of 0.285.

Sequence TCCCGTCGAGTTTGAGAGA displayed a TetR repression strength of 0.274. The result for TCCCGCGTAGTAGGAGAGA reads 0.691; that for TCCCGTCTAGTTTGTGAGA, 0.784; that for TCCCAGCTAGTGACGGAGA, 0.226. The result for TCCCCAAGAGTAAATGAGA reads 0.368; that for TCCCGGGGAGTTATCGAGA, 0.161; that for TCCCTTTGAGTTATCGAGA, 0.384. Sequence TCCCTATGAGTAAAAGAGA had a TetR repression strength of 0.24. With TCCCGGACAGTAACGGAGA, the TetR repression strength came out at 0.312.

For TCCCTGTCAGTTGGCGAGA, the TetR repression strength was 0.874. On to TCCCTCTAAGTTATAGAGA, for which the TetR repression strength came to 0.703. As to TCCCCCCCAGTGGATGAGA, the TetR repression strength turned out to be 0.232. Consider TCCCTTGTAGTCCGGGAGA, for which the TetR repression strength came out at 0.387.

TCCCGATGAGTTAAGGAGA came in with a TetR repression strength of 0.797. In the case of TCCCAGACAGTACTCGAGA it was 0.444; in that of TCCCGTCAAGTACGCGAGA, 0.196; in that of TCCCTTTGAGTGATTGAGA, 0.263.

TCCCACTGAGTGCCTGAGA: the TetR repression strength was found to be 0.139. In turn, TCCCAATCAGTGAGAGAGA returned a TetR repression strength of 0.538. In the case of TCCCCCATAGTCGACGAGA it was 0.825; in that of TCCCAATTAGTTTGAGAGA, 0.313; in that of TCCCGTGTAGTTCTGGAGA, 0.189.

Sequence TCCCGTAGAGTGCAAGAGA returned a TetR repression strength of 0.396. In the case of TCCCGAGAAGTCCATGAGA it was 0.207. TCCCAAATAGTGCTTGAGA returned a TetR repression strength of 0. The sequence TCCCGATCAGTGCTAGAGA yielded a TetR repression strength of 0.657. Consider TCCCCTTTAGTTGTAGAGA, for which the TetR repression strength was 0.246. Sequence TCCCAATGAGTGATAGAGA came in with a TetR repression strength of 0.685. Regarding TCCCTATCAGTGGGGGAGA, the TetR repression strength was 0.378. Consider TCCCTCTCAGTTCGTGAGA, for which the TetR repression strength amounted to 0.181. The result for TCCCTATCAGTGGCCGAGA reads 0.724; that for TCCCGGAGAGTCGTTGAGA, 0.118; that for TCCCGGTTAGTCGTTGAGA, 0.225.

On to TCCCGGTCAGTGCAGGAGA, for which the TetR repression strength was 0.531.

Consider TCCCTTCAAGTGCCGGAGA, for which the TetR repression strength is 1.13. The result for TCCCTATCAGTCATCGAGA reads 0.747. On to TCCCTTTCAGTAATAGAGA, for which the TetR repression strength came out at 0.745. In the case of TCCCTGGGAGTTATAGAGA it was 0.354.
